Consider 93 compounds from PubChem BioAssay AID1259422 (The Scripps Research Institute Molecular Screening Center, 2018).

SMILES strings stand for the structures. Out of some 640,000 compounds screened, about 9,300 (1.5%) were called active. Cut-off read from the data, not from the text of the source: active = inhibition above about 32%; inactive = the rest. This excerpt belongs to a sample that is enriched for actives.

This test is described as follows: TEAD-YAP interaction inhibition, primary screen, TEAD-YAP interaction inhibitor project, luminescence, HEK-TIYL cells (AID 1259422).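 Note: 0% = median of test compound wells and 100% = reference inhibitor wells.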 Conditions: TEAD-Gal4/YAP UAS-luciferase luminescence, at 9.12 µM, stronger effect = higher value.
Regarding `CC(C)n1cnc2c(NCCOc3ccccc3)nc(-c3ccc(C(=O)NC4CC4)cc3)nc21`, the inhibition is 13.6% (inactive).

`COc1ccc(/C=N/NC(=O)CN(C)c2ccccc2)cc1OC`: the inhibition is -17.2% (inactive). The value for `CC(=O)O[C@@H]1C[C@H](c2ccc(F)cc2)N(C)C1=O` was 3.54% (inactive); that for `CC(=O)Nc1ccc2nc(NC(=O)c3cc4cc([N+](=O)[O-])ccc4s3)sc2c1` was 16.6% (inactive). On to `Cn1cc(S(=O)(=O)N2CCCC2)cc1C(=O)N1CCC(Cc2ccccc2)CC1`, for which the inhibition was -7.23% (inactive). The same measure for `O=C(N/N=C\c1cccc([N+](=O)[O-])c1)c1ccccc1I`: -11.5% (inactive). `CCc1nc(SCC(N)=O)c2c3c(sc2n1)CCCC3`: the inhibition is -22.7% (inactive). The same measure for `O=C(NC(=O)c1cccc(F)c1)OC1CCS(=O)(=O)C1` (stereo not drawn): -5.15% (inactive); for `OC1(c2cccnc2)CCN(Cc2nc(N3CCOCC3)c3cc(Cl)ccc3n2)CC1`: -1.26% (inactive); for `O=C(NCCCO)/C(=C/c1ccc([N+](=O)[O-])cc1)NC(=O)c1ccco1`: 1.95% (inactive). The value for `O=C1OC(c2ccccc2Cl)=N/C1=C\c1ccco1` was 4.9% (inactive). The same measure for `CC(=O)Nc1ccc(NC(=O)CCCc2nc(-c3ccc(C(C)(C)C)cc3)no2)cc1`: 68.3% (active); for `CC1=Nc2cc(C(=O)O)ccc2Sc2ccccc21`: -2.24% (inactive); for `COc1ccc(C2=NOC(C(=O)NCCc3ccccc3)C2)cc1OC` (stereo not drawn): -5.18% (inactive).

In the case of `Cc1cc(NC(=O)c2c(F)cccc2Cl)ccc1N1CCCCC1=O`, the inhibition is -2.91% (inactive). With `C=CCN(CC=C)C(=O)CSc1nnc2c3ccccc3n(C)c2n1`, the inhibition is -18.1% (inactive).

Take `O=C(c1cc2ccccc2oc1=O)N(Cc1ccccc1)c1cccc([N+](=O)[O-])c1`: the inhibition was 0.25% (inactive). On to `CN(CCC#N)C(=O)Cn1ncc2c1-c1ccccc1OC2`, for which the inhibition was 4.76% (inactive). The same measure for `O=C(Nc1ccc([N+](=O)[O-])cc1Cl)c1ccccc1Br`: 12.3% (inactive). The same measure for `CN(c1ncnc2c1cnn2-c1ccc(Cl)cc1)C1CCCCC1`: 63.9% (active); for `CCN1CCN(C(=O)c2sc3nc(C)nc(N4CCN(c5ccccn5)CC4)c3c2C)CC1`: -1.03% (inactive); for `CC(NC(=O)CCc1ccccc1)c1nnc2n1CCN(Cc1cccc(F)c1F)CC2` (stereo not drawn): -34.9% (inactive). In the case of `COc1cccc(-c2cnn3c(N4CCC(O)CC4)ccnc23)c1`, the inhibition was 21.5% (inactive).

In the case of `O=S1(=O)Nc2cccc3cccc1c23`, the inhibition was 9.46% (inactive). For `Nc1ncnc(NCc2ccc(Cl)cc2)c1[N+](=O)[O-]`, the inhibition is -0.74% (inactive). The same measure for `COc1ccc2nc3c(nc2c1)C(=O)c1ccccc1C3=O`: -19.6% (inactive); for `C=CCn1c(SCCC(=O)NCCc2ccccc2)nc2scc(-c3ccco3)c2c1=O`: -10.1% (inactive); for `CCC(=O)Nc1ccc(-c2nc3ccccc3o2)cc1`: 3.84% (inactive). The value for `Cn1c(SCC(=O)Nc2nnc(-c3ccccc3)s2)nnc1-c1ccccc1` was -17.2% (inactive). The same measure for `CCC(=O)Nc1ccc(C2=NNC(=NC)SC2)cc1`: -4.44% (inactive); for `CNC(=O)c1cc(F)ccc1Nc1cc(Nc2ccc3nc[nH]c3c2)ncc1C(F)(F)F`: -9.89% (inactive). Turning to `COc1cccc(/C=N/NC(=O)CNc2cccc(C)c2)c1O`, the inhibition is 13.4% (inactive). The same measure for `COc1ccc(Cl)cc1NC(=O)C(=O)Nc1ccc2nc3n(c(=O)c2c1)CCCCC3`: 0.92% (inactive); for `COCCNC(=O)c1ccc2c(c1)N=C(C)c1cc(C)ccc1S2`: 67.6% (active). The value for `Cc1ccc(C)c(N(Cc2ccccc2C)S(C)(=O)=O)c1` was -3.99% (inactive). The same measure for `Cn1c(/N=C/c2nc(-c3cccc4ccccc34)oc2O)nc2ccccc21`: -6.43% (inactive).

`CCn1cc(C(=O)N2CCc3c(nc(N4CCC(C)CC4)[nH]c3=O)C2)cn1`: the inhibition was -0.66% (inactive).

For the compound `COc1cccc(Nc2nc(-c3cc4cccc(OC)c4oc3=O)cs2)c1`, the inhibition was -12.4% (inactive). The same measure for `N#C/C(=C\c1ccc(-c2ccc(S(N)(=O)=O)cc2)o1)C(N)=O`: -6.41% (inactive); for `Oc1ccc(-c2cnc3ccc(NC4CCOCC4)nn23)cc1`: -2.21% (inactive); for `O=c1c2ccccc2ncn1CCCCOc1ccccc1F`: 5.72% (inactive). The value for `Cc1ccc2nc(-c3cc(NC(=O)c4ccccc4C)ccc3Cl)oc2c1` was -11.2% (inactive). Take `COc1cc(/C=C2/SC(=O)N(C)C2=O)cc(Br)c1OC`: the inhibition was -1.8% (inactive). The value for `CCOc1ccccc1C1C(C#N)=C(N)Oc2ccc3ccccc3c21` (stereo not drawn) was -6.22% (inactive); that for `O=C(CCCn1c(=S)[nH]c2ccccc2c1=O)Nc1ccc(F)c(Cl)c1` was -21.7% (inactive); that for `O=C(CO/N=C/c1ccccc1)N=Nc1c(O)[nH]c2ccccc12` was 5.66% (inactive). For `CCCCc1ccc(-c2nc(C=Nc3cc([N+](=O)[O-])ccc3C)c(O)o2)cc1`, the inhibition is -9.75% (inactive). `C#Cc1cccc(NC(=O)c2ccc(-c3ccccc3)cc2)c1`: the inhibition was -53.1% (inactive).

For `O=c1cnn(C2OC(CO)C(O)C2O)c(=O)[nH]1` (stereo not drawn), the inhibition is 74.7% (active). The same measure for `C=C(C)C1C=C(C)/C(=N/NC(=O)c2ccc(N3CCCC3=O)cc2)CC1` (stereo not drawn): 0.92% (inactive).

On to `CCN1/C(=C/c2ccc3cc(C)ccc3[n+]2CC)Sc2ccc(-c3ccccc3)cc21`, for which the inhibition is 88.8% (active). Take `CCCCCCc1cc2cc(-c3cn4c(n3)sc3cc(Cl)ccc34)c(=O)oc2cc1O`: the inhibition was -3.76% (inactive). The same measure for `CC(=O)N1c2ccc(NC(=O)c3ccccc3)cc2C(C)(c2ccc(C)cc2)CC1(C)C` (stereo not drawn): 13.9% (inactive); for `O=C(COc1ccccc1)N1CCN(c2ccccc2F)CC1`: 0.47% (inactive); for `Cc1cc(C(=O)N(Cc2ccccn2)c2nc3ccccc3s2)on1`: 69.7% (active). As to `COc1ccc2nc3oc(C(=O)NC4CC4)cc3cc2c1`, the inhibition is -62.4% (inactive). The same measure for `N#Cc1c(NC(=O)c2cc3ccccc3c(=O)o2)sc2c1CCCCC2`: 4.91% (inactive). The same measure for `Cc1ccc(NC(=O)C(=O)NCCC2CCCCN2S(=O)(=O)c2ccc(C)cc2)cc1` (stereo not drawn): 17.1% (inactive); for `COc1ccc(NC(=O)CNC(=O)Cn2cnc3sc(C)cc3c2=O)c(OC)c1`: 7.78% (inactive); for `CCN(CC)c1ccc2cc(-c3nc4ccccc4[nH]3)c(=N)oc2c1`: 76.8% (active). The same measure for `O=C(NCc1ccccc1)C1CC12CCN(Cc1ccsc1)CC2` (stereo not drawn): 50.1% (active); for `CC(=O)c1cc(Cl)cc(Cl)c1O`: -4.24% (inactive). `COC(=O)c1ccc(NC(=O)c2ccc(C)o2)cc1`: the inhibition was -47% (inactive).

Regarding `S=C(S)NCCc1c[nH]c2ccccc12`, the inhibition is 10.8% (inactive).

Take `COc1cccc(OC)c1C(=O)N1CCN(c2cccc(C)c2C)CC1`: the inhibition is 4.01% (inactive). The same measure for `CCOC(=O)c1c(NC(=O)c2ccccc2)sc(C(=O)Nc2ccccc2OC)c1C`: 0.4% (inactive). As to `COc1cccc(/C=N/Nc2ncc(C(F)(F)F)cc2Cl)c1O`, the inhibition was 49.5% (active). `CCCCn1c(CNC(=O)c2cccc(OC)c2)nnc1SCC(=O)Nc1sc2c(c1C(=O)OCC)CCCC2`: the inhibition is 1.81% (inactive).

As for `CCSCCOC(=O)C1=C(C)NC2=C(C(=O)CC(c3ccccc3)C2)C1c1ccccc1` (stereo not drawn), the inhibition was 7.09% (inactive). The same measure for `Cc1noc(C)c1S(=O)(=O)N1CCCC(C(=O)Nc2cccc(Cl)c2C)C1` (stereo not drawn): 3.39% (inactive); for `Cc1ccc2nc3nc4c(C)cccc4c(N)c3cc2c1`: 43.1% (active). Consider `CCCOc1ccc(/C=N/NC(=O)OC)c(O)c1`, for which the inhibition was -15.8% (inactive). The value for `Cc1csc2nc(-c3ccc(NC(=O)COc4ccccc4)cc3)cn12` was 78.2% (active); that for `COc1ccccc1N1CCN(S(=O)(=O)c2ccccc2[N+](=O)[O-])CC1` was 13% (inactive). For `CCCOc1ccc(N2C(=O)CC(NCCc3ccc(Cl)cc3)C2=O)cc1` (stereo not drawn), the inhibition is -11% (inactive). The same measure for `O=c1c(C=Nc2ccc(Cl)cc2)c(Nc2ccccc2)nc2ccccn12`: -17.1% (inactive); for `O=C(CC1(O)C(=O)Nc2c(C(F)(F)F)cccc21)c1ccc(Cl)s1` (stereo not drawn): -1.56% (inactive); for `c1coc(-c2ccc3cnc(Nc4ccc(-n5cnc(N6CCOCC6)n5)cc4)nc3c2)n1`: -7.9% (inactive). The value for `Cc1ccc(S(=O)(=O)n2nc(C#N)c(C#N)c2N)cc1` was -5.77% (inactive).

As for `CC[n+]1cc(C)ccc1/C=C/c1ccc(N(C)C)cc1`, the inhibition is 86.9% (active). Turning to `CCCOc1c(Cl)cc(/C=C/C(=O)O)cc1OC`, the inhibition is 4.32% (inactive). Consider `Fc1ccc(C2=Nc3ccc(F)cc3C(C3CC3)=NN2)cc1`, for which the inhibition is -2.31% (inactive). The same measure for `CC(=O)c1c(C)[nH]c(C(=O)Nc2ccc(Cl)c(C(F)(F)F)c2)c1C`: 3.78% (inactive); for `COc1cccc(-c2nn3c(=O)c4ccccc4nc3n2N)c1`: 34.2% (active); for `Cc1cc(O)cc2c1C(=O)/C(=C/c1cc3ccccc3o1)O2`: 71.4% (active). For the compound `Cc1ccc(-c2ncn(-c3ccc(Nc4ncc(F)c(-c5cccc(N6CCOCC6)c5)n4)cc3)n2)cn1`, the inhibition was 28.1% (inactive). The same measure for `CC(=O)N1CCC(N(C(=O)C2CC2)c2ccc3c(c2)CCN3C(C)=O)CC1`: 46.4% (active); for `COc1cccc(Nc2nnc(Cc3ccc(Cl)cc3)c(=O)[nH]2)c1`: 7.31% (inactive); for `CCOc1ccc(-c2cc(C(=O)N/N=C\c3ccccc3O)[nH]n2)cc1OC`: 1.39% (inactive). The same measure for `N#Cc1ccccc1OCCCCn1cnc2ccccc21`: 35% (active); for `O=C(Cn1cnc2c(nnn2-c2cccc(F)c2)c1=O)N1CCCCC1`: 6.15% (inactive); for `Cc1c(Cl)cccc1N1C(=O)c2ccc(Oc3ccc(Nc4ncnc5ccccc45)cc3)cc2C1=O`: 2.53% (inactive).

As to `Cc1cc(C)c(OCC(O)Cn2c(C)nc3ccccc32)c(C)c1` (stereo not drawn), the inhibition is 35.1% (active).

For orientation: inhibition means the drop in the measured response relative to a control, in per cent.
